Measurements: the supplement of paper PMC4894684
Counter-ions that a name gives are not always drawn. ± gives the standard deviation of the averaged measurements.

Each compound was assayed on Toxoplasma gondii RH (in HFF) (assay: parasite growth relative to the screen mean (all compounds = 100%); higher = less inhibition of parasite growth). Details: 5 µM; 72 h; oxygen 21 %.
In short: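 Confluent human foreskin fibroblasts in 96-well plates received library compounds by pin transfer at 5 µM final, taken from 10 mM DMSO stocks. Within 2 h the cells were infected with RH β-Gal–GFP Toxoplasma at MOI 1:5 and cultured 72 h at 21% O2. A CPRG β-Gal assay read against in-plate standard curves gave parasite number, and growth is stated relative to the screen mean, where all compounds = 100%, averaged across two screens.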

Compound	parasite growth
COc1cc2c(Nc3ccc(NC(=O)c4ccccc4)cc3)ncnc2cc1OCCCN1CCOCC1	17.4 ± 8.7%
O=C(CCCCCN1C(=O)c2cccc3cccc(c23)C1=O)NO [Scriptaid]	< 0%
COc1ccc(-c2oc3cc(OC)ccc3c2C(=O)c2ccc(C#N)cc2)cc1	81.1 ± 22%
N[C@H](C(=O)O)c1ccc(C(=O)O)c(O)c1 [(S)-4-Carboxy-3-hydroxyphenylglycine]	143 ± 25%
CNc1cc2c(Nc3cccc(Br)c3)ncnc2cn1	128 ± 11%
CC1=C(/C=C/C(C)=C/C=C/C(C)=C/C(=O)Nc2ccc(O)cc2)C(C)(C)CCC1 [Fenretinide]	38 ± 8.6%
N=C(N)NC(=N)Nc1ccccc1 [1-Phenylbiguanide hydrochloride]	91.9 ± 21%
CN(C)[C@@H]1CCc2[nH]c3ccc(NC(=O)c4ccc(F)cc4)cc3c2C1	124 ± 19%
N#Cc1cc2nc(O)c(O)nc2cc1[N+](=O)[O-] [CNQX disodium salt]	133 ± 37%
COc1ccc([C@@H]2CNC(=O)C2)cc1OC1CCCC1 [(R)-(-)-Rolipram]	106 ± 6%
O=C(O)C1=CCCNC1 [Guvacine hydrochloride]	132.34 ± 0.044%
N#C/C(=C(/N)Sc1ccc(N)cc1)c1ccccc1C(F)(F)F	113 ± 29%
Cc1cc2nc3c(=O)[nH]c(=O)nc-3n(C)c2cc1C=O	22.6 ± 1.9%
CC(C)C[C@H](NC(=O)N1CCCCCC1)C(=O)N[C@H](Cc1cn(C)c2ccccc12)C(=O)N[C@H](Cc1ccccn1)C(=O)O	98.9 ± 45%
O=c1c(-c2ccc(O)cc2)coc2cc(O)ccc12 [Daidzein]	77.8 ± 43%
